About 83,000 compounds went through this panel and 20% of them were active in at least one assay; those are over-represented in the sample as a whole.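 Treatment: one concentration, 48 hours, 96-well format. Scoring: percent growth, with anything below 10 considered active.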 Values without a mark were called inactive. Calls of active or inactive are those of the source.
Tests used:
Experiment in all cases: NCI-60 one-dose screen, 48 h (100 = growth as untreated, 0 = no growth, -100 = all killed)
Details in all cases: 10 µM unless noted
[1] = system: NCI-H23 lung
[2] = system: NCI-H226 lung
[3] = system: NCI-H322M lung
[4] = system: HOP-62 NSCLC
[5] = system: NCI-H460 lung
[6] = system: HOP-92 NSCLC
[7] = system: NCI-H522 lung
[8] = system: A549/ATCC NSCLC
[9] = system: 786-0 renal
[10] = system: COLO 205 colon

Compound | growth [1] | growth [2] | growth [3] | growth [4] | growth [5] | growth [6] | growth [7] | growth [8] | growth [9] | growth [10]
O=C1CC2C=CCN2C=C1NC(=O)c1ccccc1 (stereo not given) | 101% | 102% | 99.8% | 114% | 111% | 110% | 104% | 92.6% | 98.5% | 102%
COc1ccc(S(=O)(=O)N(C)c2oc(-c3ccc(Cl)cc3)nc2C#N)cc1 | 79.7% | 94.9% | 98.2% | 82.7% | 95.9% | 77.2% | 83% | 87.3% | 98.2% | 97.9%
COC(=O)c1nc(-c2ccc(C)cc2)oc1N1CCOCC1 | 106% | 94% | 105% | 98.3% | 100% | 102% | 90.7% | 88.4% | 82.3% | 111%
O=C(O)/C=C\C(=O)Nc1ccc2c(c1)Cc1cc(F)ccc1-2 | 95.9% | 98.3% | 99.7% | 87.9% | 110% | 97.5% | 90.9% | 106% | 99.7% | 105%
C#Cc1cccc(Nc2nc(Cl)nc3cc(NC(=O)CCl)ccc23)c1 | -73.9% (active) | -49.4% (active) | -73.1% (active) | -77% (active) | -58.9% (active) | -82.7% (active) | -69.1% (active) | 13.1% | -83.6% (active) | -70.5% (active)
Cc1ccc2c(n1)C[C@H](C(C)(C)O)CC[C@H]2C | 103% | 100% | 98.5% | 101% | 108% | 97.7% | 94.3% | 94.4% | 97.9% | 111%
C#CCOc1cc(/C=N/Nc2nc(-c3ccc(OC)cc3)cs2)ccc1O | 58.8% | 89.6% | 92.4% | 97% | 88.4% | 86.3% | 76.1% | 74.2% | 92.6% | 103%
Nc1ncc(-c2ccc3ncnc(N4CCc5cc(F)c(Cl)cc54)c3c2)cc1C=O | 31.6% | 37.2% | 2.51% (active) | 15.2% | 11.8% | -22.8% (active) | 26.7% | 7.18% (active) | 8.62% (active) | 19.6%
Cc1ccc(Nc2nc(N)nc(N)c2N=O)cc1Cl | 71.9% | 94.1% | 104% | 76% | 102% | 63% | 75.4% | 98.3% | 79.4% | 111%
COc1cc2cc(Oc3ccc(NC(=O)Nc4ccc(Cl)c(Cl)c4)cc3)c(C)nc2cc1OCCN1CCCCC1 | 107% | 77.7% | 104% | 107% | 102% | 75.1% | 102% | 86.9% | -70% (active) | 112%
COc1ccc(/C=N\NC(=O)c2ccc3nc(-c4ccc(Cl)cc4)[nH]c3c2)cc1 | 41.6% | 73.8% | 55.9% | 30.3% | 5.91% (active) | 36% | 82.6% | 12% | 3.15% (active) | 22.9%
COc1ccc(CNc2c3ccccc3nc3ccccc23)cc1OC | 15.1% | 27.9% | 29.8% | 34.5% | 6.17% (active) | -9.67% (active) | 18.2% | 16.3% | 25.4% | 5.3% (active)
COc1ccc(C(=O)C2OC3=C(C(=O)CC(C)(C)C3)C2c2cccc(Oc3ccccc3)c2)cc1 (stereo not given) | 97% | 86.9% | 95.1% | 97% | 96.9% | 76.4% | 76.3% | 85.7% | 93% | 110%
CC1=C2[C@@H](CC1)[C@]1(C)O[C@@](C(C)C)(C[C@H]1OC(=O)CO)[C@H]2OC(=O)CCCc1ccccc1 | 81.4% | 61.4% | 90% | 39.5% | 68% | 37.4% | 45.1% | 58.4% | 79.2% | 55.1%
C#C[C@]1(O)CC[C@H]2[C@@H]3CC=C4c5sc(-c6cccc(C)c6)nc5CC[C@]4(C)[C@H]3CC[C@@]21C | 73% | 91.1% | 66.1% | 83.4% | 76.6% | 49.6% | 70% | 75.4% | 32.8% | 107%
CC1=NC(=S)NC(c2ccccc2)/C1=C1/CC(c2ccccc2O)NN1 (stereo not given) | 92.5% | 97% | 101% | 92.7% | 104% | 84.5% | 96.3% | 100% | 100% | 105%
COc1ccc(-c2cc(-c3ccc(Cl)cc3)c(C#N)c(=O)n2CCCCC(=O)NO)cc1 | 84.9% | 77.2% | 77.3% | 66.5% | 99.1% | 87.2% | 58.8% | 82.7% | 80.2% | 86.3%
COC(=O)c1c(C(=O)OC)c2ccc3c4ncccc4ccc3n2c1C(=O)c1ccc(C)cc1 | 101% | 96.6% | 90.7% | 76.7% | 101% | 91.7% | 68% | 83.2% | 91% | 98.8%
CCCN1C(=O)N(CCC)C2C1NC(=S)N2/N=C/C=C/c1ccccc1OC (stereo not given) | 36.4% | 55.4% | 44.6% | 38.7% | 6.85% (active) | 77.4% | -11.3% (active) | 13.1% | 35.6% | 17.6%
Nc1ncc(-c2ccc3ncnc(N4CCc5cc(F)c(Cl)cc54)c3c2)cn1 | 58.8% | 33.6% | 25.1% | 28.7% | 38.8% | 11.5% | 44.1% | 28.5% | 26% | 51.5%
CN1CCN(Cc2ccc(NC(=O)c3cncc(C#Cc4c(N)ncc5cc(F)ccc45)c3)cc2C(F)(F)F)CC1 | -39.5% (active) | 22.2% | 40.5% | 45.1% | -19.8% (active) | -14.2% (active) | 34.4% | 45% | -94% (active) | -20.5% (active)
CC(=O)CC(=O)c1ccccc1.[Cu+2] | 97.1% | 114% | 105% | 119% | 110% | 120% | 97.5% | 104% | 107% | 116%
CC1=NN(c2cccc(Cl)c2)C(=O)/C1=C\C=C\c1ccccc1 | 26.3% | 3.87% (active) | 112% | 22.3% | 101% | 101% | 34.4% | 94.5% | 35.5% | 4.77% (active)
COc1ccc(S(=O)(=O)NC2c3ccccc3CC2O)cc1OC (stereo not given) | 103% | 102% | 109% | 102% | 109% | 109% | 99% | 102% | 104% | 119%
CN1CCN(c2ccc(Nc3ncc4[nH]c(=O)n(Cc5ccccc5N)c4n3)cc2)CC1 | 97.5% | 80.3% | 100% | 77.8% | 102% | 85.5% | 77.1% | 97.5% | 84.1% | 107%
CC(C)(C)n1cc(-c2ccnc(NCCNS(=O)(=O)c3cccc4ccccc34)c2)c(-c2cccc(O)c2)n1 | 69.7% | 75.3% | 89.6% | 88.2% | 55.9% | 64.5% | 61.9% | 62.7% | 64.3% | -33.1% (active)
Cc1ccc(OCCOCCOCCOCCOc2ccc(C)n(O)c2=S)c(=S)n1O | 18.5% | 7.35% (active) | 23.6% | -0.489% (active) | 1.54% (active) | 36.8% | 17.9% | 12.5% | -5.93% (active) | 5.35% (active)

Source: PubChem BioAssay (NCI)
